# Bioassay records as filed in PubChem BioAssay.
# Sampled rows, rich in hits. Any-hit rate of the full collection: about 2.4%.
# p53ts 39C tox: p53ts cell cytotoxicity, nonpermissive temperature. actives 1.5% (n = 130,000). Potency, µM (doses to about 46.1 µM), for the others: at the highest dose activity change, negative = cell killing, actives largely listed as cytotoxic. H1299-p53A138V viability at 39C, ATP luminescence, 24 h. AID 902; note: % is set by controls: 0 for no effect and ±100 for the full control effect; nearly all actives have a fitted effect of over 55% in size
# Peg3 imprint: genomic imprint erasure induction; mouse ES Peg3-LacZ reporter, beta-gal luminescence, 40 h; Potency, µM (doses to about 60.7 µM), without a hit: at the highest dose activity change, positive = activation, hits mostly activators; actives 0.02% (n = 110,000)
#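 Gelatin-coated wells received 300 freshly trypsinized female ES cells with a Peg3LacZ-Neo reporter on the maternal allele, then incubated 40 hours at 37C. BetaGlo was added for 5 minutes at room temperature before a single luminescence read.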
# Luciferase inh: firefly luciferase inhibition; P08659; purified firefly luciferase, luminescence, 8 min; Potency, µM (series often up to 57.1 µM), inactives show at the top dose activity change, negative = inhibition, usual class: inhibitors; actives 2.2% (n = 72,000); note: % is set by controls: 0 for no effect and ±100 for the full control effect; nearly all actives have a fitted effect of over 40% in size
# Target sequence (P08659 whole entry, looked up): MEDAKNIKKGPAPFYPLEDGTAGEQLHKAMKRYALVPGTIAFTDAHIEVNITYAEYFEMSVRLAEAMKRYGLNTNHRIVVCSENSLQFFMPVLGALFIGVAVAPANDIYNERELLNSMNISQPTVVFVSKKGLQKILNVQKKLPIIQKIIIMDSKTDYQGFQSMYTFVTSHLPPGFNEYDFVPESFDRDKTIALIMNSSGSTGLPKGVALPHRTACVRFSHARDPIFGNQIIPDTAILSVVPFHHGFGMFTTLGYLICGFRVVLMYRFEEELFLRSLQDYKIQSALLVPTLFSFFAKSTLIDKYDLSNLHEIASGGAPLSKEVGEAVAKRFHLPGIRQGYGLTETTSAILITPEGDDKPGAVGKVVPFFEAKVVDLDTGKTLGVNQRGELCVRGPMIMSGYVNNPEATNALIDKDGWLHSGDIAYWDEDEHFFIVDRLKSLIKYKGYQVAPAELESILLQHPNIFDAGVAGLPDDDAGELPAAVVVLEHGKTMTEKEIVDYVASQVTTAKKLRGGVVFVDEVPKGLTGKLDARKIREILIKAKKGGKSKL
#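 Here, luciferase activity is measured as luminescence following an 8 min room-temperature reaction at 10 uM ATP, pH 7.2. Every library sample is titrated.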
# IkB sig inh: IkB pathway inhibition in ABC-DLBCL cells. ABC-DLBCL IkBa-CBG/CBR dual luciferase ratio, 4 h; response scale: scaled: untreated 0%, proteasome inhibitor 100%. Potency, µM (doses to about 57.1 µM), for inactives: at the highest dose IkBa stabilization activation. actives 0.04% (n = 110,000). AID 445; active = well fitted curve in the direction sought with a large enough effect in the signal ratio, not every such curve was filed as active; inconclusive = small, poorly fitted or top-dose-only effect, or a change in a side signal; the % refers to the signal ratio;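 note: the direction sought is a rising ratio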
#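 In this assay, an IκBα–CBG68 fusion accumulates when IKK-driven degradation is blocked; native CBR normalizes for cell number. OCI-Ly3 cells were treated 4 h with compound and doxycycline, then green and red light read after Chroma-Glo addition.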
# p53ts 32C tox: kills p53ts cells at the permissive temperature. H1299-p53A138V at 32C, ATP luminescence viability, 24 h. Potency, µM (doses to about 46.1 µM), without a hit: at the highest dose activity change, negative = cytotoxicity, usual class: cytotoxic. actives 0.93% (n = 130,000);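 note: 0% = DMSO and -100% = full killing by reference compound; nearly all actives have a fitted effect of over 55% in size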
#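 H1299-p53 A138V cells (temperature-sensitive p53) exposed 24 h to up to 46 uM compound at 32C, where p53 is wild-type in conformation. Viability read as ATP luminescence and normalised to DMSO and 100 uM tamoxifen. AC50 fitted with the Hill equation.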
# * = called active by the depositor; ? = inconclusive; · = not tested or not shown; [ ] = dose if it differs, or a comment. Unless noted, calls come from the whole dose curve; as a rule, active = well fitted curve in the direction sought with a large enough effect; inconclusive = small, poorly fitted or top-dose-only effect, or another doubt; inactive = no such curve, though single readings can be large; an effect the other way counts as inactive or inconclusive. Potency is the fitted concentration of half-maximal effect.
SMILES,p53ts 39C tox,Peg3 imprint,Luciferase inh,IkB sig inh,p53ts 32C tox
CN[C@@H](c1ccncc1)[C@@H](NC)c1ccncc1,3%[9.22 µM],-9%[10.9 µM],1%[11.4 µM],-1%[11.4 µM],-11%[9.22 µM]
O=C(c1ccccc1)N1CCc2cc(CNS(=O)(=O)c3ccccc3Cl)ccc21,10%,-9%[10.9 µM],·,0%,-3%
CCCCCCC1C(C#N)=C(N)OC2=C1C(=O)CCC2 (stereo not given),16µM*,-15%,2%,6%,13µM*
O=C(Nc1ccc(OC(F)(F)F)cc1)C1=NCCN1,-10%,-6%,10µM*,-2%,-28%
Cc1ccc(-c2nc(-c3cccnc3)no2)cc1,?,-66%,13µM*,?,?
O=C(Oc1ccc2c(c1)OCO2)c1ccc(F)cc1Cl,-14%,-7%,13µM*,-1%,-14%
Cc1cccc(Cn2c(N(C)Cc3ccccc3)nc3c2c(=O)[nH]c(=O)n3C)c1,5µM*,-46%,2%,5%,6.3µM*
O=C(O)c1cccc(COc2ccc(CO)cc2Cl)c1,4µM*,-93%,1µM*,?,5µM*
O=C(NC1=NCCS1)Nc1ccccc1,16µM*,-87%,16µM*,5%,10µM*
O=C1c2ccccc2C(=O)c2c1ccc(O)c2O,-13%,-43%,·,·,-2%
COc1ccc(OC)c(S(=O)(=O)N2CCC(c3ccncc3)CC2)c1,-26%,-15%[10.9 µM],·,0%,4%
COc1ccc(C(=O)Nc2cccc(C)c2)cc1,5µM*,-87%,6.3µM*,?,6.3µM*
COc1ccc(NC(=O)Nc2cccs2)cc1OC,?,-16%,25µM*,1%,?
Cc1ccc(C(=O)Nc2nnc(S(=O)(=O)N(C)Cc3ccco3)s2)cc1,-24%,-23%[10.9 µM],·,0%,-6%
CCCN(CCC)CCCNC(=O)c1cnn(-c2ccc(F)cc2)c1-n1cccc1,-15%,-14%[10.9 µM],·,0%,-10%
Nn1c(Nc2ccccc2)nc2ccccc2c1=O,-24%,-11%,0%,-6%,-7%
C=C1C(=O)O[C@@H]2[C@H]3O[C@]3(C)CCC=C(C)CC[C@@H]12,13µM*,-31%,0%,?,13µM*
C[C@]12C=CC(=O)C=C1CC[C@@H]1[C@H]3C[C@@H](O)[C@](O)(C(=O)CO)[C@]3(C)C[C@H](O)[C@]12F,·,·,1%,?,·
CCCc1cc2c(c(=O)o1)C(O)C1OC1C2=O (stereo not given),4%[9.22 µM],·,·,·,9%[9.22 µM]
COCCCNC(=O)CN1C(=O)c2c(c3ccccc3n2C)C1c1ccc(OC)cc1 (stereo not given),?,-5%[10.9 µM],·,?,12%
COc1ccc(Cl)cc1C(=O)Nc1ccc(NC(=O)c2ccco2)cc1,0%,-6%,2%,0%,0%
CCCc1cc(C(=O)Nc2nccs2)cs1,?,-39%,7.9µM*,?,?
COc1ccc(C)cc1NC(=O)c1cc2ccccn2n1,-24%,14%[10.9 µM],·,1%,-25%
CCCC[C@@H]1C[C@H]1C(NC(=O)c1cccnc1)c1ccc(Cl)cc1 (stereo not given in full),13µM*,-22%,·,·,?
Cc1cc(C)cc(NC(=O)Cn2c(=O)n(C(C)C)c(=O)c3oc4ccccc4c32)c1,-28%,-9%[10.9 µM],·,1%,5%
SMILES,p53ts 39C tox,Peg3 imprint,Luciferase inh,IkB sig inh,p53ts 32C tox
O=c1ccn([C@H]2O[C@H](CO)[C@@H](O)[C@@H]2O)c(=O)[nH]1,·,·,1%[11.4 µM],-1%[11.4 µM],·
Cn1c(C[C@@H](O)c2nc3ccccc3n2C)nc2ccccc21,-9%[9.22 µM],?,2%[11.4 µM],1%[11.4 µM],-1%[9.22 µM]
Cc1ccc(C(=O)Nc2ccc3oc(-c4ccccc4C)nc3c2)cc1,16%,-5%[10.9 µM],·,?,-6%
C=C1C(=O)C=C2CN(C(=O)c3ccccc3)[C@@](Cc3ccc(F)cc3)(C(=O)OC)[C@@H]12,3.2µM*,-34%,·,·,3.2µM*
COc1cc(OC)cc(C(=O)Nc2ccc(-n3cnnn3)c(C)c2)c1,-20%,-88%,-22%,3%,-19%
CC(C)C(=O)Nc1ccc(-c2nc3cccnc3o2)cc1,10µM*,-37%,5µM*,4%,10µM*
COc1cccc(NC(=O)CSc2nc(=O)[nH]c3c2CCCC3)c1,-9%,?,·,6%,-1%
